Data from PubChem BioAssay AID504833 (Johns Hopkins Ion Channel Center, 2011).
Hit rate of the full screen: of about 2,500 compounds, about 2,200 (88%) were called active.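 Rule for the calls: active = primary screen active, with duplicate mean activation above negative control mean plus 3 SD (cut at about 11% in these data); inactive = the rest.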 So high a share suggests a set chosen from earlier hits. The list is a sample of the results.

biological target: High affinity choline transporter 1 (Homo sapiens) (UniProt Q9GZV3); experiment: CHT activators, confirmation, cell-based, membrane potential dye, duplicate (AID 504833); conditions: CHT-expressing cells, membrane potential dye fluorescence (FDSS); at 10 µM; stronger effect = higher value; % of choline EC20–EC90 response window; HEK293 expressing CHT LV-AA mutant; choline added at its EC20
Sequence (Q9GZV3 whole entry, looked up): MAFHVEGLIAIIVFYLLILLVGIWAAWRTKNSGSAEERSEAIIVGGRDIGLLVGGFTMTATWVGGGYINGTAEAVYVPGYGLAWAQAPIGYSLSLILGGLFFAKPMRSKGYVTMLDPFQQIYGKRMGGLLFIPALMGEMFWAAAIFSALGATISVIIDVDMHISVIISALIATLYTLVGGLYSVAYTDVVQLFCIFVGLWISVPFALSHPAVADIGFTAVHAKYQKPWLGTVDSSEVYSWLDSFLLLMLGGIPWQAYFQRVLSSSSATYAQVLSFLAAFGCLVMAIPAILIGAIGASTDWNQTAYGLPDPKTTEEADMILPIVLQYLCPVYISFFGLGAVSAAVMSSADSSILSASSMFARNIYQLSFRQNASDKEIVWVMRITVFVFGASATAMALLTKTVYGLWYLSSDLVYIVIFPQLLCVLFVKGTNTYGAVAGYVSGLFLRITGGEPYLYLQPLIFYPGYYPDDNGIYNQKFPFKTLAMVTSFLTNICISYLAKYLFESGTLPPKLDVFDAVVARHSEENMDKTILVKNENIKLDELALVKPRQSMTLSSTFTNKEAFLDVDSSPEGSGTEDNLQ

activation, active:
N#C/C(=C\c1ccc(-c2cccc([N+](=O)[O-])c2)o1)C(=O)NCCN1CCOCC1 15.6%
N#Cc1ccc(/C=C2\CCn3c2nc2cc(C(=O)O)ccc2c3=O)cc1 48.6%
COc1ccc(CC2c3cc(OC)c(OC)cc3CC[N+]2(C)CCC(=O)OCCCCCOC(=O)CC[N+]2(C)CCc3cc(OC)c(OC)cc3C2Cc2ccc(OC)c(OC)c2)cc1OC (configuration not stated) 35.7%
CC(Nc1nc(N2CCN(CCO)CC2)nc2ccccc12)c1ccccc1 (configuration not stated) 24.3%
COc1ccc(C(O)(C2CCCCC2)C(CN2CCCC2)c2ccccc2)cc1 (configuration not stated) 35.9%
CN(C)c1cc(N)c2ccccc2n1 (tested in a mixture with another compound) 67.2%
CC(C)(C)Nc1nc(-c2ccccn2)nc2ccccc12 57.4%
COc1cc2nc(N3CCN(C(=O)[C@@H]4CCCO4)CC3)nc(N)c2cc1OC 43%
Cn1c(=O)n(C)c2cc(C(=O)Nc3ccc4c(c3)OCO4)ccc21 43.2%
O=C(NCCC1=CCCCC1)C1CCN(Cc2cnn(-c3ccccc3)c2-n2cccc2)CC1 29.7%
O=[N+]([O-])c1ccc(N2CCNCC2)cc1NCc1cccnc1 52.9%
Cc1ccc(C(=O)C[n+]2cc(-c3ccccc3)n3c2CCCCC3)cc1 43.1%
Cc1ccc(-n2c(SCC(=O)N3c4ccccc4Sc4ccccc43)nnc2-c2ccncc2)cc1 21.6%
CCN1CCN(c2ccc([N+](=O)[O-])cc2C(=O)c2ccc(Cl)cc2)CC1 50.4%
CN(C)c1cc[n+](Cc2ccccc2)cc1 50.2%
N=c1c2c3c(sc2ncn1N)CCCCC3 42.9%
N=c1c2c3c(sc2ncn1CCCN1CCOCC1)CCCCC3 72.9%
COc1ccc([N+](=O)[O-])cc1N(CC(O)CN(CC(C)C)CC(C)C)S(=O)(=O)c1ccc(C)cc1 (configuration not stated) 37.9%
Cc1nc2ccccc2c2oc(C(=O)NCCCN3CCC(C)CC3)cc12 13.8%
O=C(c1ccccc1F)N(Cc1ccccc1)Cc1ccccc1 34.5%
CCN(CC)CCCNC(=O)c1cn(C)c2ccc(S(=O)(=O)N(C)C3CCCCC3)cc2c1=O 32.9%
CCN(CC)CCC(c1cc(OC)c(OC)c(OC)c1)c1c(OC)cc(OC)c2c(-c3ccccc3)cc(=O)oc12 (configuration not stated) 27.1%
COc1ccc(Nc2cc(C)nc(-n3nc(C)cc3C)n2)cc1 12.6%
O=Cc1ccc(OCc2cn3ccccc3n2)cc1 38.8%
Cc1cc2c(cc1C)[n+](C)cn2CC(O)COCC1CC=CCC1 (configuration not stated) 80.5%
COc1ccccc1NC(=O)C1=C(C)Nc2nc3ccccc3n2C1c1cccs1 (configuration not stated) 17.7%
Cc1cc(=O)oc2cc(OCCC[n+]3ccccc3)ccc12 61.4%
O=C(CCC1CCN(C(=O)c2cccc(Cl)c2F)CC1)Nc1ccccc1 24.5%

activation, inactive:
O=C(C1=C(O)C(=O)N(Cc2ccccc2)C1c1ccco1)c1ccco1 (configuration not stated) 9.6%
O=C(COC(=O)C1CCN(S(=O)(=O)c2ccc3c(c2)OCCO3)CC1)Nc1ccccc1OC(F)F 4.44%
CCN1/C(=C/c2ccc3ccc(C)cc3[n+]2CC)Sc2ccccc21 3.38%
Cc1ccc(C(=O)c2ccc(N3CCN(C)CC3)c([N+](=O)[O-])c2)cc1 9.27%
